# Experimental data from PubChem BioAssay (NCATS).
# Several values for one entry are separate records, joined by “and”; a condition that tells them apart may be missing. Identical values can stand only once. Inconclusive results are not listed. Activity calls are given as the source filed them. The call rests on the fitted dose curve; in most records, active means well fitted cell-killing curve with a large enough effect; inconclusive means small, poorly fitted or top-dose-only effect, or effect the other way; inactive means no such curve, though single readings can be large or run the other way.
# Assay: Viability qHTS for spleen associated tyrosine kinase inhibitor (SYKi) drug resistant MV4-11 cells (AID 1963824); further: nearly all actives have a fitted effect of over 35% in size
# Conditions: SYKi-resistant MV4-11 viability, CellTiter-Glo, 72 h; series mostly up to 45 µM
# Source text: Department of Medicine, Hematology/Oncology
# University Hospital Frankfurt, Germany.
# Trials have shown promising clinical activity of the selective SYK inhibitor entospletinib in patients with high expressing HOXA9/MEIS1 acute leukemias. As the development of resistance mechanisms is a common problem in the use of targeted drugs, we performed a chemical library screen to identify drug sensitivities in SYK inhibitor resistant AML cells. […] Glucocorticoids are potent immunosuppressants which work in part by inhibiting the transcription of cytokine genes.
# Described herein is a viability screen to look for activity in the SYK inhibitor drug resistant cell line against four NCATS compound libraries (MIPE 5.0, NPC, NPACT, and Kinase) totaling 11372 compounds. Active hits were reacquired for confirmation and further secondary assay testing.
# SEQUENCE No. (e.g., 1, 2, 3, etc.); […] (e.g., Cells, Incubation, Reagent, etc.); VALUE; DESCRIPTION.
# 1; Media; 2uL; white, solid-bottom Corning assay plate.
# 2; Compounds; 23nL; Echo acoustic dispenser.
# 3; Cell; 5uL; 500 cells per well.
# 4: Incubation; 72hr; 37 C, 5% CO2, 95% humidity.
# 5; Reagent; 3uL; CellTiter-Glo reagent (Promega).
# 6; Incubation; 10min; room temperature.
# 7; Detection; Luminescence; ViewLux plate reader (PerkinElmer).
# NOTES (numbers refer to Sequence numbers above
# 1. Quantitative high-throughput screening (qHTS) of small molecule compounds was conducted on drug resistant SYKi MV4-11 cell line.
# 2. Twenty-three nanoliter of small molecule compounds were added to each assay plates using the Echo acoustic dispenser (Beckman Coulter).
# 3. Cells were seeded into the assay plates at a final density of 500 cells in 5uL of media per well using the Multidrop Combi dispenser.
# 4. Plates were covered with stainless steel gasketed lids and incubated for 72 hours at standard cell culture conditions.
# 5. Viability was assessed by adding 3uL of CellTiter-Glo detection reagent (Promega).
# 6. Plates were covered with gasket lids and incubated for 10 minutes at room temperature.
# 7. Luminescence was measured on a ViewLux plate reader (PerkinElmer).
# Potency means the concentration at half of the fitted maximal effect.
Structure (SMILES),Potency,"viability, % of control"
C=C[C@@]1(C)CCC2=C([C@H]1OC(C)=O)[C@H](OC(C)=O)CC1[C@](C)(C(=O)OC)CC[C@H](OC(C)=O)[C@]21C (stereo not given in full),inactive,–
Cc1c(C(=O)NCc2cccnc2)nn(-c2ccc(Cl)cc2Cl)c1-c1ccc(Cl)cc1,inactive,–
C[C@]1(CO)CN(c2cc(C(=O)Nc3ccc4c(c3)-c3c(c(C(N)=O)nn3-c3ccc(F)cc3)CC4)c(Cl)cn2)C[C@@]1(C)CO,2.91 µM (active),–
COc1ccc2c(c1)OC[C@]1(O)c3cc4c(cc3O[C@H]21)OCO4,inactive,–
CC(=O)Nc1ccc(OCCOCCOc2ccc(NC(C)=O)cc2)cc1,inactive,–
O=P(O)(O)C(O)(Cc1cccnc1)P(=O)(O)O,inactive,–
C=C1CCC[C@]2(C)CC/C(=C(/CO)C(=O)OC)C[C@@H]12,14.6 µM (active),–
CC12CCC(=O)C=C1C(O)CC1C2C(O)CC2(C)C1CC[C@]2(O)C(=O)CO (stereo not given in full),–,90% [at 9.25 µM] (inactive)
COc1cc(C[C@H]2C(=O)OC[C@@H]2Cc2ccc(OC)c(OC)c2)ccc1O,0.255 µM (active),–
CC(C)c1onc(-c2c(Cl)cccc2Cl)c1COc1ccc(/C=C/c2cccc(C(=O)O)c2)c(Cl)c1,14.8 µM (active),–
C=C1C(=O)OC2/C=C(\C)CC/C=C(\C)CC(OC(C)=O)C12 (stereo not given),2.59 µM (active),–
CCC(CC)C(=O)OC12C(OC(=O)C(C)C)C(C)C3(O)C(C=C(CO)CC4(O)C(=O)C(C)=CC43)C1C2(C)C (stereo not given),0.01 µM (active),–
CC(C)=CCC/C(C)=C/CO[C@@H]1O[C@H](CO[C@@H]2O[C@@H](CO)[C@H](O)[C@H]2O)[C@@H](O)[C@H](O)[C@H]1O,inactive,–
COc1cc(O[C@@H]2O[C@H](CO)[C@@H](O)[C@H](O)[C@H]2O)c(CCC(=O)OC[C@H]2O[C@@H](Oc3cc(OC)c(C4OC(=O)C(C)(O)C4O)cc3CCC(=O)O)[C@H](O)[C@@H](O)[C@@H]2O)cc1C1OC(=O)C(C)(O)C1O (stereo not given in full),–,81.1% [at 9.25 µM] (inactive)
C[C@@H]1O[C@@H](O[C@H]2[C@H](O[C@H]3[C@H](O[C@H]4CC[C@@]5(CO)C(CC[C@]6(C)C5CC=C5C7CC(C)(C)C[C@@H](O)[C@]7(C)CC[C@]56C)C4(C)C)O[C@H](C(=O)O)[C@@H](O)[C@@H]3O)OC[C@@H](O)[C@@H]2O)[C@H](O)[C@H](O)[C@H]1O (stereo not given in full),–,70% [at 9.25 µM] (inactive)
CC(C)S(=O)(=O)c1ccc2nccc(Nc3ccc4scnc4c3)c2c1,16.4 µM (active),–
NS(=O)(=O)c1ccc(N2CCCCS2(=O)=O)cc1,inactive,–
COc1c(F)cccc1C(=O)N1C[C@@H](C)CC[C@H]1CNc1ccc(Br)cn1,9.2 µM (active),–
Cc1ccc(C(=O)C(=O)O)cc1C,inactive,–
C/C=C/C(=O)N(CC)c1ccccc1C,inactive,–

Structure (SMILES),Potency,"viability, % of control"
COc1cc(C2OCC3(O)C(c4ccc(O[C@@H]5O[C@H](CO)[C@@H](O)[C@H](O)[C@H]5O)c(OC)c4)OCC23O)ccc1O (stereo not given in full),inactive,–
CC(C)(C#N)c1cc(Cn2cncn2)cc(C(C)(C)C#N)c1,inactive,–
CC/C(=C(\c1ccccc1)c1ccc(OCCN(C)C)cc1)c1ccccc1,10.8 µM (active) and 18.8 µM (active),–
Cc1scc2c1N(C(=O)CN1CCN(C)CC1)c1ccccc1NC2=O,inactive,–
CC[C@H](C)/C=C(C)/C=C/C1=CC2=C(Cl)C(=O)[C@](C)(O)[C@H](OC(C)=O)[C@H]2CO1,7.18 µM (active),–
C[C@@H]1O[C@@H](O[C@@H]2[C@@H](O)[C@H](O[C@H]3[C@H](O[C@H]4CC[C@@]5(C)C(CC[C@]6(C)C5CC=C5[C@@H]7CC(C)(C)CC[C@]7(C(=O)O[C@@H]7O[C@H](CO)[C@@H](O)[C@H](O)[C@H]7O[C@@H]7O[C@@H](C)[C@H](O[C@@H]8O[C@@H](C)[C@H](O)[C@@H](O)[C@H]8O)[C@@H](O)[C@H]7O)CC[C@]56C)[C@@]4(C)CO)O[C@H](C(=O)O)[C@@H](O)[C@@H]3O)O[C@H](CO)[C@H]2O)[C@H](O)[C@H](O)[C@H]1O (stereo not given in full),–,108% [at 9.25 µM] (inactive)
Cc1cnc(NC(=O)C2=C(O)c3ccccc3S(=O)(=O)N2C)s1,inactive,–
COC(=O)C1=C(C)NC(C)=C(C(=O)OCCCN2CCC(c3ccccc3)(c3ccccc3)CC2)C1c1cccc([N+](=O)[O-])c1 (stereo not given),4.68 µM (active) and 7.5 µM (active),–
Fc1ccc(N2CCCCC2)c(NC(=S)c2ccncc2)c1,9.2 µM (active),–
CCCOC(=O)c1ccccc1,inactive,–
CC(C)C1NC(=O)CNC(=O)C2CCCN2C(=O)C(Cc2c[nH]c3ccccc23)NC(=O)CNC(=O)C(Cc2ccc(O)cc2)NC(=O)CNC1=O (stereo not given),inactive,–
CC12CC(O)C(O)C=C1c1cc(O)cc(O)c1C(=O)O2 (stereo not given),inactive,–
Cc1c(-c2c(-c3ccc(F)o3)sc3ncnc(O[C@@H](Cc4ccccc4OCc4ccnn4CC(F)(F)F)C(=O)O)c23)ccc(OCCN2CCN(C)CC2)c1Cl,0.0132 µM (active),–
C[C@@H]1C[C@H]2[C@@H]3CCC4=CC(=O)C=C[C@]4(C)[C@@]3(F)[C@@H](O)C[C@]2(C)[C@@]1(O)C(=O)COP(=O)(O)O,inactive,–
N[C@@]1(C(=O)O)CC[C@H]2[C@H](C(=O)O)[C@H]21,inactive,–
COc1cc(N2CCN(C)CC2)ccc1Nc1ncc2c(n1)N(C)c1ccccc1C(=O)N2C,1.86 µM (active),–
C=CC(=O)Nc1cccc(Nc2nc(Nc3ccc(NC4CN(CCF)C4)cc3OC)ncc2C(F)(F)F)c1,1.3 µM (active) and 1.48 µM (active),–
CCN(CC)C(=O)/C(C#N)=C/c1cc(O)c(O)c([N+](=O)[O-])c1,16.8 µM (active),–
COCCNCc1ccc(-c2cc3nccc(Oc4ccc(NC(=S)NC(=O)Cc5ccc(F)cc5)cc4F)c3s2)nc1,0.0259 µM (active),–
C[C@H]1O[C@@H](n2cc(F)c(=O)[nH]c2=O)[C@H](O)[C@@H]1O,2.11 µM (active) and 1.05 µM (active),–
